Experimental data as given in PubChem BioAssay (NCI).
This is part of a sample that, as a whole, favours compounds with a hit. Of some 83,000 tested, about 20% had one in any assay.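 The test compound was applied at a single concentration to cells in 96-well plates for 48 hours, and percent growth was recorded.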 Values without a mark were called inactive. The source made the active and inactive calls. Rule for the calls: active = growth percent below 10; inactive = the rest.

Assays:
Assay in all cases: NCI-60 one-dose screen, 48 h (100 = growth as untreated, 0 = no growth, -100 = all killed)
Conditions in all cases: 10 µM unless noted
SK-MEL-2 melanoma = system: SK-MEL-2 melanoma
EKVX NSCLC = system: EKVX NSCLC
SN12C renal = system: SN12C renal
UO-31 renal = system: UO-31 renal
TK-10 renal = system: TK-10 renal
ACHN renal = system: ACHN renal
CAKI-1 renal = system: CAKI-1 renal
A498 renal = system: A498 renal
CCRF-CEM leukemia = system: CCRF-CEM leukemia
MOLT-4 leukemia = system: MOLT-4 leukemia

Row | SMILES | growth (SK-MEL-2 melanoma) | growth (EKVX NSCLC) | growth (SN12C renal) | growth (UO-31 renal) | growth (TK-10 renal) | growth (ACHN renal) | growth (CAKI-1 renal) | growth (A498 renal) | growth (CCRF-CEM leukemia) | growth (MOLT-4 leukemia)
1 | COC(=O)N1CCN(CCNCc2ccc(NC(=O)c3ccc(C)c(C#Cc4cnc5cccnn45)c3)cc2C(F)(F)F)CC1 | 4.46% (active) | 48.9% | 39.8% | 26.8% | 68.9% | 29.6% | 20.2% | 47.8% | 10.8% | 8.21% (active)
2 | COc1ccc2[nH]cc(/C=N/Nc3ccnc4cc(Cl)ccc34)c2c1 | -83.6% (active) | -96.5% (active) | -100% (active) | -100% (active) | -96.5% (active) | -100% (active) | -99.9% (active) | -98.6% (active) | -42.8% (active) | -48.4% (active)
3 | CNC(=O)c1cc(-n2ccc3cc(NC(=O)Nc4ccc(N5CCN(C)CC5)c(C(F)(F)F)c4)ccc32)ccn1 | 87.2% | 84.5% | 94.6% | 42% | 121% | 77.4% | 85.8% | 87.9% | 7.32% (active) | -12.8% (active)
4 | C[C@@H]1OCC2(CCN(c3cnc(C(=O)Nc4cc(F)cc5cccnc45)cn3)CC2)[C@@H]1N | 97.9% | 78.2% | 59.6% | 41.1% | 90.8% | 31.8% | 45.8% | 71.9% | 15.7% | 20.8%
5 | CN(C)c1ccc(-c2cc(-c3c[nH]c4ccccc34)nc(N)c2C#N)cc1 | -0.536% (active) | 61.8% | 43.1% | 44.6% | 72.9% | 47.1% | 24.1% | -0.675% (active) | 30% | 35.4%
6 | Cc1cc2nc(C(Cl)Cl)nc(-c3ccc(S(=O)(=O)N(C)C)cc3)n2n1 | 93% | 48.7% | 55% | 65.7% | 85% | 25.2% | 45% | 90.9% | 40.8% | 28.4%
7 | Cc1ccc2c(n1)C(=O)C(Cl)=C(Nc1ccc(C(F)(F)F)cc1)C2=O | 103% | 77.2% | 91.8% | -85.2% (active) | 85.4% | -98.4% (active) | 44.4% | 79% | 2.47% (active) | 8.71% (active)
8 | O=C(CCCCCC/C=C\c1csc(Br)n1)NO | 101% | 94% | 98.2% | 60.6% | 59.4% | 82.8% | 78.7% | 87.1% | 52.7% | 63.7%
9 | C#C[C@]1(O)CC[C@H]2[C@@H]3CC=C4c5sc(Nc6cc(C)cc(C)c6)nc5CC[C@]4(C)[C@H]3CC[C@@]21C | 14% | -3.54% (active) | 51.4% | 8.23% (active) | 62.8% | 34.3% | 11% | -3.87% (active) | 10.7% | 0.923% (active)
10 | N#Cc1c(-c2cccs2)cc(-c2cnccn2)nc1SCC(=O)N/N=C/c1ccncc1 | 121% | 99% | 110% | 88.4% | 128% | 109% | 95.9% | 116% | 103% | 117%
11 | CCN(CC)CCOc1ccc(C(=C(c2ccccc2)C2CCCC2)c2ccc(OCCN(CC)CC)cc2)cc1 | 6.57% (active) | 48.4% | 6.33% (active) | 86.5% | 74.3% | 95.3% | 94.2% | 96.5% | 8.31% (active) | 0.859% (active)
12 | CCOc1cccc(/C(N)=N/C(N)=N/c2nc3ccccc3s2)c1 | 117% | 73.3% | 53.1% | 38.4% | 135% | 48.7% | 62.4% | 115% | 55.8% | 62.4%
13 | Cc1ccsc1[C@H]1c2[nH]c3ccccc3c2C[C@H]2C(=O)N(CCCCCCC(=O)NO)CC(=O)N12 | 92% | 87.3% | 86.5% | 75.6% | 84% | 93.5% | 90.6% | 109% | 26.5% | 40%
14 | Cc1cc(C)cc(NC2=C(Cl)C(=O)c3nc(C)ccc3C2=O)c1 | 85.5% | 55.1% | 8.28% (active) | 0.909% (active) | 128% | 2.41% (active) | 89.6% | 88.3% | 7.91% (active) | 24.6%
15 | Cn1cc(-c2nn3cc(-c4ccncc4)nc3s2)c2cc(Br)ccc21 | 75.2% | 45.7% | 67.7% | 39.3% | 113% | 68.9% | 56.5% | 81.4% | 29.7% | 12.9%
16 | CC(C)(C)OC(=O)NCc1ccc(CNc2c([N+](=O)[O-])cnc3ccccc23)cc1 | 29.7% | 44.2% | 75.9% | 50.3% | 80.4% | 61.1% | 67.1% | 36.2% | 59.8% | 34.4%
17 | O=C(CSc1nc2ccccc2c(=O)n1CCc1ccccc1)Nc1ccc(S(=O)(=O)Nc2ccc(Cl)nn2)cc1 | 111% | 86.9% | 94.9% | 65.1% | 149% | 90.6% | 75.1% | 107% | 99.2% | 99.8%
18 | Cc1ccc([C@H]2c3[nH]c4ccccc4c3C[C@H]3C(=O)N(CCCCCCC(=O)NO)CC(=O)N23)s1 | 84.9% | 69.4% | 85.1% | 71.9% | 64.2% | 85.5% | 60.3% | 76% | 22% | 12.5%
19 | COc1cc(C(=O)c2cc(C(C)=O)c3cccc(C)n23)cc(OC)c1OC | -11.8% (active) | 53.6% | 45.3% | 45.2% | 78.6% | 51.4% | 33.5% | 21.9% | 44.1% | 38.6%
20 | O=c1c2cc(-c3ccc(F)cc3F)ccc2n(Nc2ccccc2)c(=O)n1-c1cccc(C(F)(F)F)c1 | -11.2% (active) | 6.49% (active) | 3.98% (active) | 4.59% (active) | 11.3% | 2.25% (active) | -10.6% (active) | -18.1% (active) | 15.5% | 6.73% (active)
21 | C#CCOc1ccccc1C(OC(=O)c1ccccc1)C(=O)NC(C)(C)C(C)(C)C (stereo not given) | 90.6% | 75.3% | 95.7% | 62.7% | 101% | 97.2% | 63.5% | 120% | 79.5% | 40.6%
22 | O=S(=O)(Oc1ccc(-c2cn3ccoc3n2)cc1)C1CCCCC1 | 99.4% | 100% | 103% | 97.4% | 105% | 105% | 92.3% | 90% | 87.2% | 93.5%

Row | SMILES | growth (SK-MEL-2 melanoma) | growth (EKVX NSCLC) | growth (SN12C renal) | growth (UO-31 renal) | growth (TK-10 renal) | growth (ACHN renal) | growth (CAKI-1 renal) | growth (A498 renal) | growth (CCRF-CEM leukemia) | growth (MOLT-4 leukemia)
23 | C/C(=N\NC(=O)Nc1ccccc1)c1nnn(-c2ccc([N+](=O)[O-])cc2)c1C | 104% | 103% | 110% | 72.4% | 99.7% | 104% | 94.4% | 105% | 105% | 103%
24 | Cc1cc(NS(=O)(=O)c2ccc(NC(=O)CSc3nc4ccccc4c(=O)n3-c3ccccc3)cc2)no1 | 109% | 96.8% | 101% | 85.9% | 108% | 98.1% | 94.9% | 99.6% | 96.8% | 107%
25 | c1ccc(-c2cn3c(-c4c[nH]c5ccccc45)csc3n2)cc1 | 77.4% | 72% | 53.6% | 73% | 148% | 91.8% | 77.9% | 79.3% | 53% | 66.9%
26 | CCCCOc1ccc(S(=O)(=O)N2CCN(c3nc(C)cc(N4CCOCC4)n3)CC2)cc1 | -8.8% (active) | 39.9% | 40.4% | 17.4% | 33.6% | 15.3% | 19.8% | 37.1% | 60.3% | 26.1%
27 | CN1CCN(Cc2ccc(NC(=O)c3cncc(C#Cc4cnc5ccc(OC6CCOCC6)nn45)c3)cc2C(F)(F)F)CC1 | -90.8% (active) | -73.8% (active) | -78.8% (active) | -92.3% (active) | -89.6% (active) | -100% (active) | -97% (active) | -92.5% (active) | 0.551% (active) | 3.74% (active)
28 | COc1ccc(/C(=N\NC(N)=S)c2ccc(Cl)cc2)cc1OC | -23.8% (active) | 50.8% | 29% | 34.5% | 83.3% | 42.3% | 31.2% | -4.86% (active) | 25.6% | 29.5%
29 | COc1ccc2c(c1)C=CC1(O2)Oc2ccc(OC)cc2C=C1C (stereo not given) | 47.3% | 47.3% | 51.9% | 44.9% | 98% | 38% | 30.3% | 7.58% (active) | 7.74% (active) | 9.45% (active)
30 | CCCCCCNC(=O)Oc1ccc(/C(=C(/C)c2ccc(OC)cc2)c2ccc(OCCN3CCCCCC3)cc2)cc1 | 74.5% | 54.8% | 14.5% | 6.69% (active) | 92.1% | 47.7% | 17.3% | 64.2% | 12.4% | 9.66% (active)
31 | O=C(O)CC1CCN(c2ccc3nnc(Cl)n3n2)CC1 | 106% | 99.1% | 98.4% | 81.5% | 102% | 98.6% | 95.8% | 90.2% | 111% | 109%
32 | CN1CCN(c2ccc(C(=O)/C=C/c3cc(F)cc(C(F)(F)F)c3)cc2)CC1 | 117% | 88.9% | 75.7% | 53.3% | 144% | 67.9% | 51.5% | 96.9% | 14.1% | 46.8%
33 | NS(=O)(=O)c1ccc(Nc2nc(N/N=C/c3ccc4c(c3)OCO4)nc(Nc3ccccc3)n2)cc1 | 55.8% | 73.2% | 54.3% | 76.8% | 96.6% | 57.8% | 45.4% | 51.1% | 16.3% | 11.2%
34 | C#CCn1cc(/C=N/Nc2nc(-c3ccc(Br)cc3)cs2)c2ccccc21 | 104% | 63.9% | 95.1% | 81.4% | 162% | 98% | 106% | 94.7% | 101% | 101%
35 | CC1=C(C)C(=O)C(Nc2ccc3c(c2)OCO3)=C(Br)C1=O | 114% | 76.3% | 102% | 88.1% | 150% | 100% | 95.6% | 95.2% | 11.6% | -10.2% (active)
36 | O=C1[C@@H]2Cc3c([nH]c4ccccc34)[C@H](c3ccc(Cl)cc3)N2C(=O)CN1C1CCN(Cc2ccccc2)CC1 | 82.3% | 47.1% | 46.4% | 26.3% | 81% | 49.4% | 27.3% | 57.5% | 36.7% | 27%
37 | N#Cc1c(-c2ccc(F)cc2)cc(-c2c[nH]c3ccccc23)nc1-c1c[nH]c2ccccc12 | 96.1% | 92.8% | 98.8% | 84.7% | 128% | 102% | 92.5% | 89.4% | 102% | 103%
38 | CCNC(=O)Oc1ccc(/C(=C(/C)c2ccc(Cl)cc2)c2ccc(OCCN3CCCCCC3)cc2)cc1 | 64.2% | 56.1% | 36.7% | -9.5% (active) | 84.5% | 42.1% | 10.3% | 64.7% | 12.7% | 13%
39 | COc1cc2cc(Oc3ccc(NC(=O)c4cc(C(F)(F)F)cc(C(F)(F)F)c4)cc3)c(C)nc2cc1OCCN1CCOCC1 | 101% | 57.7% | 83% | 55.8% | 105% | 77.3% | 52.8% | 55% | 45% | 66.1%
40 | Clc1cccc(/C=N/Nc2nc(N/N=C/c3cccc(Cl)c3)nc(N3CCOCC3)n2)c1 | -1.89% (active) | 72.2% | 59.9% | 26.8% | 100% | 25.8% | 37.6% | 4.3% (active) | 24.8% | 6.04% (active)
41 | COc1ccc(N2CCN(C3=C(Cl)C(=O)c4ncccc4C3=O)CC2)cc1 | 95.1% | 99.9% | 84.7% | 19.2% | 99.6% | -18.7% (active) | 32.3% | 103% | 6.79% (active) | 4.55% (active)
42 | CN1CCN(c2ccc(Nc3nc(NCCNC(=O)c4ccccc4)c4sccc4n3)cc2)CC1 | 96.6% | 97.3% | 74% | 66% | 137% | 54.6% | 48.3% | 130% | 27.9% | 13.9%
43 | COc1ccc(NC2=C(Br)C(=O)C(C)=C(C)C2=O)cc1OC | 106% | 80.8% | 100% | 83.5% | 165% | 99.7% | 99.1% | 95% | -27.9% (active) | -41.6% (active)
